Compound activity deposited in PubChem BioAssay by National Center for Advancing Translational Sciences (NCATS).
Compounds with a hit are over-represented: about 21% of the library has one in this group of screens.
NS1 function inh: inhibitors of influenza NS1 protein function | Potency, µM (highest dose often 46.1 µM), for the others: at the highest dose activity, positive = more growth | 270,000 tested, 0.4% active | AID 2326; calls by dose curve; further: potency means the concentration at half of the fitted maximal effect; actives are rising curves; nearly all actives have a fitted effect of over 50% in size
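Recovery from NS1-induced slow growth read by OD600 in budding yeast switched to galactose assay medium (pH 6.0, -URA) at 1:100 dilution. Compound 23 nl per well; the matching strain lacking NS1 serves as control.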
Shiga inhibitor: inhibitors of Shiga toxin in Vero cells. Vero cells, Shiga toxin protein synthesis inhibition reporter. inhibition, % at 38.7 µM. 290,000 tested, 9.2% active; in the data active means inhibition mostly above about 28%, no sharp cut-off; inactive means mostly below about 43%; further: 0% is about no effect
SARS PLpro yeast: SARS-CoV PLP inhibition in yeast. S. cerevisiae expressing SARS-CoV PLpro, growth rescue. Potency, µM (titrated, usually from 32.9 µM), for inactives: top-dose activity, positive = growth rescue, most hits filed as activators. 330,000 tested, 0.19% active. AID 485353; calls by dose curve; further: potency means the concentration at half of the fitted maximal effect; 0% is about no effect; nearly all actives have a fitted effect of over 55% in size
Pf growth 48h: P. falciparum growth inhibition at 48 hours (one generation); Potency, µM (doses to about 28.7 µM), for the others: at the highest dose activity change, negative = inhibition, hits mostly inhibitors; AID 504832; 310,000 tested, 5.9% active; P. falciparum luciferase growth in erythrocytes, 48 h; further: potency means the concentration at half of the fitted maximal effect; on the % scale 0 is the no-effect control and ±100 the full control effect
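Compounds are pin-transferred into medium, infected erythrocytes (2% hematocrit, 0.1% parasitemia final) are added, and plates sit one parasite generation at 37 C in 5% CO2. Detection reagent is then added and luminescence measured.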
Pf growth 96h: P. falciparum growth inhibition at 96 hours; Potency, µM (titrated, usually from 28.7 µM), for the others: at the top dose activity change, negative = inhibition, most hits filed as inhibitors; 320,000 tested, 6.9% active; P. falciparum luciferase reporter growth, 96 h; further: potency means the concentration at half of the fitted maximal effect; on the % scale 0 is the no-effect control and ±100 the full control effect
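Two parasite generations (96 h, 37 C, 5% CO2) of compound exposure in infected erythrocytes (0.05% parasitemia, 2% hematocrit). Luciferase-reporter P. falciparum; decreased luminescence indicates inhibited growth, aimed at apicoplast-acting delayed death.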
Cycloheximide cs: counter-screen for Shiga toxin inhibitors: cycloheximide protein synthesis inhibition. cell reporter, cycloheximide protein synthesis inhibition counterscreen. max response, %. 300,000 tested, 12% active. AID 2314; in the data active means max response mostly above about 13%, no sharp cut-off; inactive means mostly below about 14%; further: read at 38.3 µM for the half of the compounds with a filed dose; 0% is about no effect
An asterisk follows results filed as active; i = inactive; u = inconclusive; x = no result shown; [ ] = dose if it differs, or a comment. Unless noted, the call rests on the fitted dose curve; in most records, active means well fitted inhibition curve with a large enough effect; inconclusive means small, poorly fitted or top-dose-only effect, or another doubt; inactive means no such curve, though single readings can be large or run the other way.

SMILES	NS1 function inh	Shiga inhibitor	SARS PLpro yeast	Pf growth 48h	Pf growth 96h	Cycloheximide cs
CC1=C(C(=O)OC2CCCCCCC2)C(c2cc3c(cc2Br)OCO3)CC(=O)N1 (configuration not stated)	u	-7	-14%	10µM*	x	3
COc1ccc(C(=O)COC(=O)c2ccccc2C(=O)N(C)c2ccccc2)c(OC)c1	x	x	0%	u	0%	x
CCOc1ccccc1CN1C(=O)NC2(CCCCCC2)C1=O	-1%	-5	0%	6%	20%	-5
CCc1c(C)nc2cc(-c3ccc(OC)c(OC)c3)nn2c1NCC1CC1	-34%	26	-20%	x	u	24
COc1ccc2cc(C(=O)C3CCCN(C(=O)c4cncs4)C3)ccc2c1 (configuration not stated)	-86%	-25	-15%	12%	-26%	9
O=C(O)c1cc(NS(=O)(=O)c2cccc3nsnc23)cc(C(=O)O)c1	6%	-2	1%	-4%[0.00184 µM]	7.4µM*	-1
CCC(=O)N1COC[C@@H]1Cc1ccccc1	-13%	-3	7%	18%	-1%	-1
COc1ccc(/C=C2/C(=O)N=C3SCCN32)cc1	-6%	1	-3%	x	u	-2
O=c1c2ccccc2nc(COc2ccccc2)n1/N=C/c1ccc(O)c(O)c1	-2%	19	-1%	u	u	25*
CCOc1ccccc1N(C(=O)c1snc(C(N)=O)c1N)C(C(=O)NCC1CCCO1)c1ccc2ncccc2c1 (configuration not stated)	2%	8	1%	u	u	-5
O=C1C2C3C=CC(C2C(=O)N1CCO)C1C(=O)N(CCO)C(=O)C31 (configuration not stated)	9%	-7	-2%	x	52%	-2
Cc1ccc(OCC(=O)NNC(=O)c2ccc3c(=O)n4c(nc3c2)CCC4)cc1	x	x	3%	u	-2%	x
COc1nn(CC(=O)N2N=C(C(F)F)CC2(O)C(F)F)cc1[N+](=O)[O-] (configuration not stated)	-2%	14	-15%	2%	-19%	-2
CNC(=O)C(=O)Nc1cc2c3c(c1)CCN3C(=O)CC2	4%	-7	1%	16%	37%	-3
N#CCSc1nnc(Cc2ccc3c(c2)OCO3)o1	4%	11	1%	u	0%	-1
Fc1ccccc1NC(=S)N1CCN(Cc2ccccc2)CC1	-8%	-7	-1%	26%	-7%	5
Cc1nn(CCCC(=O)NCc2ccccc2)c(=O)c2nccn12	10%	-1	3%	9%	1µM*	-4
Cc1ccnc(Cc2ccccc2)n1	7%	-4	0%	-7%[0.00184 µM]	30%	-4
CCN1C(=O)/C(=C2\SC(N3CCOCC3)=NC2=O)c2ccccc21	3%	4	2%	10%	44%	-2
CCN(CC)S(=O)(=O)c1cc(NC(=O)C2CC(=O)N(Cc3ccccc3)C2)ccc1Cl (configuration not stated)	x	x	0%	10µM*	u	x
CC(C)(C)c1ccc(OCc2ccc(C(=O)N3CCOCC3)o2)cc1	-1%	115*	-2%	u	19%	54*
CCN=c1scc(-c2cccs2)n1/N=C/c1cc(OC)ccc1O	-16%	41	0%	115%	13%	51*
Cc1ccc(S(=O)(=O)N2CCCCC2)cc1C(=O)c1nccn1C	-3%	-19	-4%	x	u	-1
COC(=O)c1cn(NC(=O)C2CCCO2)c(=O)c2ccccc12 (configuration not stated)	u	-8	11%	1%	12µM*	1
COC(=O)CSc1[nH]c2ccc(F)cc2c1[N+](=O)[O-]	-36%	-8	1%	-5%	0%	-1
SMILES	NS1 function inh	Shiga inhibitor	SARS PLpro yeast	Pf growth 48h	Pf growth 96h	Cycloheximide cs
CC(C)(C)c1ccc(OCCCC(=O)N2CCOCC2)cc1	-2%	55*	1%	18%	-8%	40*
Cc1ccc(C(=O)NCC(=O)OCc2c(F)cccc2Cl)s1	x	x	-1%	x	x	x
COc1ccc(COC(=O)C2=C(C)NC(=O)NC2c2ccc(F)cc2)cc1 (configuration not stated)	11%	0	10%	u	2.9µM*	-3
COCCn1c(C)cc(C(=O)COC(=O)c2ccccc2Br)c1C	x	-12	-5%	226%	52%	-3
O=C(COc1ccc(S(=O)(=O)N2CCCC2)cc1)N1CCCC1	-4%	48	1%	-30%	-2%	-2
NC(=O)c1c(NC(=O)c2cccnc2Cl)sc2c1CCCC2	-22%	15	-12%	48%	84%	3
c1ccc(COc2cccc(CN3CCCCC3)c2)cc1	7%	-6	1%	-26%	-91%	2
NC(=O)c1nsc(C(=O)N(c2ccccc2)C(C(=O)NCC2CCCO2)c2ccc3ncccc3c2)c1N (configuration not stated)	-15%	-9	3%	12µM*	u	-7
CCOc1ccccc1N1CCN(C(=S)NCc2ccc(Cl)cc2)CC1	-56%	-2	-5%	-14%	-19%[5.75 µM]	5
C/C(=N\N1CCCCCC1)c1c(O)n(-c2ccccc2)c(=O)[nH]c1=O	6%	-2	-10%	u	u	0
CCCCN(C)C(=O)c1nc2ccccn2c1CN1CCSCC1	-1%	-22	0%	3%	-1%	-4
S=C(NCc1ccccn1)Nc1ccc(Cl)cc1Cl	-89%	43	-21%	-19%	0%	45*
CC1CC(C)CN(c2ncnc3c2cnn3-c2ccc(Cl)cc2)C1 (configuration not stated)	0%	105*	20%	303%	292%	59*
O=C(CN(C(=O)c1csnn1)c1ccccc1Cl)NC1CCCC1	9%	-4	-1%	11%	18%	-1
CCOC(=O)C[n+]1c(C)ccc2c1CCC2	7%	-3	0%	-6%	8.3µM*	-1
Cc1ccc(CNC(=O)Cc2ccc(Br)cc2)cc1	20%	19	7%	50%	i	-3
Cc1ccc2[nH]c(C(=O)N3CCC(C(N)=O)CC3)cc2c1	15%	x	14%	-2%	31%	16
Cc1ccccc1N1CCN(Cc2ccc(Br)o2)CC1	-14%	-1	5%	59%	-21%	2
OC(COc1ccc(CNCCc2ccc(C(F)(F)F)cc2)cc1)CN1CCCCC1 (configuration not stated)	5%	-11	0%	2.1µM*	10%	-3
COC(=O)C[C@]1(C(=O)OC)CN(C#N)N(c2ccc(Cl)cc2)C12c1ccccc1-c1ccccc12	22%	-11	-20%	3.7µM*	3.7µM*	-8
CC1CCCN(C(=O)c2ccc3c(=O)n(Cc4ccc5c(c4)OCO5)c(=S)[nH]c3c2)C1 (configuration not stated)	12%	-14	4%	-29%	7.4µM*	-2
